EphB4 ephrin blk – antagonists of human EphB4-ephrin-B2 interaction; P54760; EphB4 LBD / TNYL-RAW-Alexa532 peptide, fluorescence polarization; inhibition, % at 7 µM; 97,000 compounds, 0.15% hits;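 active means inhibition above the screen-wide mean inhibition plus 3 SD, cut at about 15% in these data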
Target sequence (P54760 whole entry, looked up, the tested form may be a part): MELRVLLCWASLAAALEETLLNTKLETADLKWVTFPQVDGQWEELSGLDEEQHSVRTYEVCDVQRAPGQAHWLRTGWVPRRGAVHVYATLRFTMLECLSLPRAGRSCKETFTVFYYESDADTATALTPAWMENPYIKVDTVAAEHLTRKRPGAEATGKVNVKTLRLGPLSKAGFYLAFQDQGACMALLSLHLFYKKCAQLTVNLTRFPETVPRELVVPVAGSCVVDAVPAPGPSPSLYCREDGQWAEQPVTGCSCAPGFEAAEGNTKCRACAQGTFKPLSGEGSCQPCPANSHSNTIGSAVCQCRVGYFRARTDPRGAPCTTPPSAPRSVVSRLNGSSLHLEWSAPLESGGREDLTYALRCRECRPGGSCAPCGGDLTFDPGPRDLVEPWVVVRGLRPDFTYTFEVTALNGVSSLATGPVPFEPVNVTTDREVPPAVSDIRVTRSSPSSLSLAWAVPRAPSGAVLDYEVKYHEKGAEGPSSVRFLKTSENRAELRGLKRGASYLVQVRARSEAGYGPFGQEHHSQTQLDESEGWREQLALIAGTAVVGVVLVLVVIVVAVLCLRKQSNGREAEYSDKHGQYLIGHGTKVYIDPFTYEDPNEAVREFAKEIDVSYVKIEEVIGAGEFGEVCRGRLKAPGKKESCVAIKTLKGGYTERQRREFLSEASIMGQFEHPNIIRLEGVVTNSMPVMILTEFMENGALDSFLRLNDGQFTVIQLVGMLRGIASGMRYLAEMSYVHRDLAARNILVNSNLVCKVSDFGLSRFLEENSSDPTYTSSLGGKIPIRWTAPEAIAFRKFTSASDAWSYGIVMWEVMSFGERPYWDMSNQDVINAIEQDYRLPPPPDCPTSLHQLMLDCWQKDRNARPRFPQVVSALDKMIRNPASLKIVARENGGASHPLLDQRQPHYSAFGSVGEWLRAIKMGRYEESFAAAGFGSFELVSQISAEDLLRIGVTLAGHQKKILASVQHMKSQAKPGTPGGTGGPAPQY
Calb biofilm kill – kills Candida albicans biofilms | C. albicans biofilm + clotrimazole, Alamar Blue | inhibition, % at 6 µM | 85,000 compounds, 0.14% hits | AID 834;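 active means inhibition above 20%; inactive means inhibition below 20%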;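 further: preformed 24 hr biofilms exposed to compound for 48 hr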
IL1B NFkB inh – blocks IL-1B driven NFkB nuclear translocation in HUVEC cells; 94,000 compounds, 0.43% hits; AID 796; inhibition, % at 2 µM; HUVEC IL-1B NFkB p65 nuclear translocation imaging;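 active means inhibition above about 30% together with a positive call from visual inspection of the well image, limit read from the data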;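 further: nuclear over cytoplasmic p65 intensity ratio measured by imaging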
HUVEC tox IL1B – toxic to HUVEC cells under IL-1B stimulation; 94,000 compounds, 0.41% hits; HUVEC cell count loss, Hoechst imaging, IL-1B stimulated; cell count reduction, % at 2 µM;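 active means cell count reduction more than 3 SD above the screen-wide mean, cut at about 70% in these data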
IL1B NFkB pot – enhances IL-1B driven NFkB nuclear translocation; AID 819; 94,000 compounds, 0.3% hits; activation, % at 2 µM; HUVEC IL-1B NFkB p65 nuclear translocation imaging;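 active means activation above 40%, about the mean plus 3 SD, also judged a hit on visual image review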;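 further: percent activation is computed from the nuclear over cytoplasmic p65 intensity ratio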
Numbers stand for hits; i = inactive; nt = no result given. In the library only some 1.1% were active in any assay of this set; here they are far more common.

SMILES	EphB4 ephrin blk	Calb biofilm kill	IL1B NFkB inh	HUVEC tox IL1B	IL1B NFkB pot
Cn1c(/C=N/n2cnnc2)nc2ccccc21	i	i	99	85	i
COc1ccc(/C(O)=C2/C(=O)C(=O)N(CCN(C)C)C2c2ccc(OC)c(OC)c2)c(C)c1 (stereo not given)	i	i	39.0	i	i
O=C(c1ccco1)N1CCN(c2nc(C(F)(F)F)nc3c2nnn3Cc2ccccc2)CC1	i	i	i	i	40.7
CCCc1cc(=O)oc2cc(C)cc(OCC(=O)O)c12	i	i	i	i	i
CC(=O)N(c1cccc(Br)c1)C1C=CS(=O)(=O)C1 (stereo not given)	i	i	i	i	i
Cc1cc(C)n(-c2nc3ccccc3nc2N2CCCC2)n1	i	i	i	80	i
COc1cccc(-n2nc3c(-n4ncc(C#N)c4N)nnc(C)c3c2C)c1	i	i	46	i	i
Cc1cc(C)n(-c2nc3ccccc3[nH]c2=O)n1	i	nt	i	87	i
CC1Cc2ccccc2N1C(=O)CSc1nnc2n1C(C)(C)Cc1ccccc1-2 (stereo not given)	i	i	98	95	i
CCCCOCCCNC(=O)CCCOc1ccccc1	i	i	i	93	i
CC(=O)N1CCN=C1SCc1cccc(C(F)(F)F)c1	i	nt	i	i	i
Cc1c(F)cccc1NC(=O)CSCC(=O)Nc1ccccc1	i	i	i	i	i
O=C(COc1ccc(Br)cc1)NCc1ccccn1	i	i	i	i	41
COc1cccc(COc2nc3c(c(=O)n(C)c(=O)n3C)n2C)c1	i	i	38	i	i
COC(=O)c1cn(NC(=O)c2cccc(F)c2)c(=O)c2ccccc12	i	60	i	i	i
CC(C)(C)c1nc2ccccc2[nH]1	i	nt	i	i	48.0
CCOC(=O)CSc1nnc2n1C(C)(C)Cc1ccccc1-2	i	i	i	i	i
CC1CCN(S(=O)(=O)c2cc(Br)cc(C(=O)NC3=NCCS3)c2)CC1	17	nt	i	i	i
O=[N+]([O-])/C=C/c1cn(Cc2ccc(F)cc2)c2ccccc12	15.6	nt	i	i	i
CC1CCN(C(=S)c2cn(Cc3ccc(F)cc3)c3ccccc23)CC1	i	nt	i	i	i
CCOC(=O)C1CCCN(Cc2cc(Br)c(OC)cc2OC)C1 (stereo not given)	i	i	98	84	i
COc1ccc(NC(=S)NNC(=O)OC(C)(C)C)cc1OC	i	i	i	i	i
COC(=O)c1cn(NC(=O)c2ccc3c(c2)OCO3)c(=O)c2ccccc12	nt	i	nt	nt	nt
CCOC(=O)N1CCC(NC(=O)Cn2ncn3c(cc4sc(CC)cc43)c2=O)CC1	nt	i	nt	nt	nt
O=C(CSc1ncccc1-c1nc2ccccc2[nH]1)N1CCN(c2ccccc2F)CC1	i	i	i	84.8	i
SMILES	EphB4 ephrin blk	Calb biofilm kill	IL1B NFkB inh	HUVEC tox IL1B	IL1B NFkB pot
CC(C)C(NS(=O)(=O)c1cccs1)C(=O)NCCN1CCN(c2ccccc2)CC1 (stereo not given)	i	i	33.4	i	i
O=C1CC(NCc2ccc3c(c2)OCO3)C(=O)N1CCc1ccccc1 (stereo not given)	nt	i	nt	nt	nt
Cc1nc2cc(-c3cccc(F)c3)nn2c(C)c1CCC(=O)NC(C)CCc1ccco1 (stereo not given)	i	i	i	i	i
Cc1cc(C)n(-c2nc3ccccc3nc2Nc2ccc3[nH]c(=O)[nH]c3c2)n1	i	i	i	i	i
COC(=O)c1sc2cnccc2c1N	i	i	i	78	i
CC1=C(C(=O)OCC(C)C)C23C(=O)c4ccccc4C2(O1)OC(N)=C3C#N (stereo not given)	i	i	i	i	i
COc1cc(C2/C(=C(/O)c3ccc(OCC(C)C)cc3)C(=O)C(=O)N2CCN(C)C)ccc1O (stereo not given)	i	i	i	i	41.2
Cc1ccc2c(c1)N(Cc1ccncc1)C(=O)C(C)O2 (stereo not given)	i	nt	i	i	i
Cc1ccc2c(C(=O)CN3CCCCC3CCO)c(C)[nH]c2c1 (stereo not given)	i	i	i	i	i
O=C(c1nn(Cc2ccccc2)c(=O)c2ccccc12)N1CCN(C/C=C/c2ccccc2)CC1	i	i	i	i	i
COc1c(C)cc(Br)cc1C(=O)O	i	i	i	89.9	i
Cc1nc2c(c(=O)n1CC1CCCO1)c1nc3ccccc3nc1n2Cc1ccc2c(c1)OCO2 (stereo not given)	nt	i	nt	nt	nt
CCOC(=O)c1ccc(COC(=O)c2cc3ccccc3oc2=O)o1	i	i	i	76	i
O=C(Nc1ccc2nc(-c3ccccc3)oc2c1)c1ccco1	i	i	i	i	40
